NPSR antagonist: blocks cAMP signaling of the human neuropeptide S receptor; Potency, µM (titrated, usually from 38.3 µM), usual class: inhibitors; CHO-NPSR cells, cAMP TR-FRET, antagonist mode; actives 1% (n = 220,000); AID 1461; note: nearly all actives have a fitted effect of over 50% in size
HEK293 tox: cytotoxic in the GLP-1 receptor inverse agonist counter-screen; HEK293 cAMP-luciferase reporter cells, luminescence, 24 h; Potency, µM (doses to about 38.3 µM), usual class: inhibitors; actives 0.13% (n = 410,000); AID 624418;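 note: loss of luciferase light is scored as toxicity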
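MLSMR compounds, 24 hr on cells at 37 deg C/5% CO2; luminescence after luciferase reagent (12 min RT). Inhibition counted as the undesired cytotoxic outcome.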
RXFP1 agonist: activates the human relaxin receptor RXFP1. Q9HBX9. HEK293T-RXFP1 cAMP TR-FRET, 30 min; response scale: percent of porcine relaxin response, buffer zero. Potency, µM (titrated, usually from 57.5 µM), actives largely listed as activators. actives 0.3% (n = 370,000). AID 2676; note: nearly all actives have a fitted effect of over 60% in size
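HEK293 cells stably expressing RXFP1, treated 30 min at 37C with compounds plus PDE4 inhibitor Ro 20174; cAMP measured by HTRF TR-FRET. Normalized to buffer and 29 nM porcine relaxin; EC50 by Hill fit.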
RXFP1 antag: blocks the human relaxin receptor RXFP1 | Q9HBX9 | HEK293-RXFP1, relaxin-stimulated cAMP HTRF, 30 min; active compounds read low | activity change, negative = inhibition, % at 57.5 µM | actives 0.59% (n = 350,000) | AID 1259400;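 active = activity change of -60% or lower, but not beyond a set lower limit; inconclusive = change between -60% and -40%, or beyond the set limit; inactive = change above -40%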
PTHR1 ag: activates the human parathyroid hormone receptor PTHR1 | actives 0.075% (n = 410,000) | Q03431 | HEK293 GP2 PTHR1 cells, GloSensor cAMP luminescence, 1 h | Potency, µM (doses to about 115 µM), hits mostly activators; note: nearly all actives have a fitted effect of over 55% in size
Target sequence (Q03431 whole entry, looked up): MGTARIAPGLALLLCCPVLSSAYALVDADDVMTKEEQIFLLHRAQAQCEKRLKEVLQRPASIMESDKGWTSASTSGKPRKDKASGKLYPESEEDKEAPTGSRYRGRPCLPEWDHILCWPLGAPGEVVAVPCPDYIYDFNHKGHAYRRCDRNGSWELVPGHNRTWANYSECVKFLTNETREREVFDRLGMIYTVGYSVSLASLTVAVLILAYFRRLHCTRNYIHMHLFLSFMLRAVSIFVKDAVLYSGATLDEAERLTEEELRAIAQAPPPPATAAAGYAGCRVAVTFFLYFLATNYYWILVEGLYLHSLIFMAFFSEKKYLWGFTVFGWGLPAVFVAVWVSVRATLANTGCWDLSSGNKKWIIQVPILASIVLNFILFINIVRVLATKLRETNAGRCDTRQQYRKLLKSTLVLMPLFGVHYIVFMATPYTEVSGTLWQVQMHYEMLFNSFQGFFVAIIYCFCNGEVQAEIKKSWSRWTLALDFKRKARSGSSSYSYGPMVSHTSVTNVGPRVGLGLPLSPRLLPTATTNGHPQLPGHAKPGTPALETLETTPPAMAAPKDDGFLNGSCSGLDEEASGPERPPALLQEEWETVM
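HEK-293-derived GP2 cells expressing PTHR1 and a GloSensor cAMP reporter, 3,000/well, plated overnight, given luciferin plus IBMX (each 0.5 mM as added) for 1 h at 37 °C, then compound for 1 h at 37 °C. Luminescence was read after 15 min at room temperature.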
TSHR antagonist: blocks TSH signaling through the human TSH receptor; TSHR-expressing cells, TSH-stimulated cAMP HTRF, 2 h; active compounds read low; actives 0.2% (n = 330,000); activity change, negative = inhibition, % at 11.5 µM; AID 504810; P16473;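 active = activity change below a set negative limit, meaning inhibition stronger than a set level, cut at about -70% in these data; inconclusive = activity change between two set negative limits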
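Inhibition of cAMP made by TSHR-expressing cells under TSH stimulation (4nM final, EC80; 2 h, 37 deg C) is quantified with a one-step lysis HTRF kit, anti-cAMP cryptate versus cAMP-d2.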
A number is an active result; 0 = inactive; ? = inconclusive; - = no result given; ! = not active in a repeat; [ ] = remark or other dose. The sample as a whole holds a higher share of hits than the screen did. Unless noted, calls come from the whole dose curve; as a rule, active = well fitted curve in the direction sought with a large enough effect; inconclusive = small, poorly fitted or top-dose-only effect, or another doubt; inactive = no such curve, though single readings can be large; an effect the other way counts as inactive or inconclusive.

SMILES	NPSR antagonist	HEK293 tox	RXFP1 agonist	RXFP1 antag	PTHR1 ag	TSHR antagonist
Cc1nn(CC(=O)N2CCN(c3cccc(C(F)(F)F)c3)CC2)c(=O)c2cccn12	-	0	35µM!	0	0	0
COc1cc(OC)nc(-n2ncc(Br)c(Br)c2=O)n1	6.3µM	3.2µM	0	0	0	0
CCc1ccccc1N1CSC2=C(C#N)C(c3cc(OC)c(OC)cc3OC)CC(=O)N2C1 (stereo not drawn)	0	0	0	0	1.6µM	0
Cc1ccc(NC(=S)NCc2ccccn2)cc1	0	?	0	0	16µM	0
CCOc1cc(CNCc2ccccc2)ccc1OCc1ccc(Cl)cc1	-	?	0	-96	0	0
CCc1cc2cc3c(cc2nc1SCC(=O)Nc1cc(C)on1)OCO3	?	0	28µM	0	0	0
CCN(CC)S(=O)(=O)c1cc(NC(=O)c2ccc3c(c2)NC(=O)C(C)S3)ccc1C (stereo not drawn)	-	0	0	-76	0	0
COc1ccc(C(=O)c2cnc3ccc(C)cc3c2S(=O)(=O)c2ccccc2)cc1	-	?	0	0	0	-
N#C/C(C(N)=O)=c1/ccc2c(c1)N1C3=C(CCCC3)CC3CCCCC31N=2 (stereo not drawn)	10µM	0	0	0	0	0
CCCCn1c(C)cc2c(c1=O)C1O[C@](CCCC)(Cc3cc(C#N)ccc31)O2	-	-	0[11.5 µM]	-	-	-
CCOc1cc(N2CCOCC2)c(OCC)cc1NC(=O)Cn1cnnn1	-	0	-	0	0	0
O=C(CCCn1c(=S)[nH]c2cc3c(cc2c1=O)OCO3)N1CCN(c2ccccn2)CC1	0	0	0	?	0	0
Cc1ccc(NC(=O)NCC2CC2(Cl)Cl)cc1 (stereo not drawn)	-	0	0	0	0	0
Cc1sc2nc(CSCC(=O)Nc3ccc(Cl)cc3F)[nH]c(=O)c2c1C	-	0	0	0	0	0
CCC1(c2ccc(F)cc2)NC(=O)N(CC(=O)Nc2cccc(S(=O)(=O)N3CCOCC3)c2)C1=O (stereo not drawn)	-	0	-	0	0	-
Cn1cc(S(C)=O)c(=O)c2ccc(F)cc21 (stereo not drawn)	-	-	-	0	-	-
CCN(CCCNC(=O)Cn1ncc2c([nH]c3ccc(C)cc32)c1=O)c1cccc(C)c1	-	0	0	0	0	-133
Oc1cccc2[nH]ccc12	-	-	-	0	-	-
COCCN=c1scc(-c2ccco2)n1/N=C/c1ccc(O)c(O)c1O	0	?	0	-104	0	0
Cc1ccc(-n2nc3c(=O)n(CC(=O)NCCC4=CCCCC4)nc(C)c3c2C)cc1	-	0	0	-102	0	0
COc1ccc(C(CC(=O)N2CCOCC2)c2c(OC)cc(OC)c3c(-c4ccccc4)cc(=O)oc23)cc1 (stereo not drawn)	0	0	0	-	0	-82
CC1(C)CC(O)CC(C)(C)N1CC(O)COCc1ccccc1 (stereo not drawn)	-	0	0	0	0	-134.4
Cc1ccc(S(=O)(=O)N2CCCC2)cc1[N+](=O)[O-]	0	0	0	0	0	0
O=C1C(=O)c2ccc(-c3ccccc3)cc2-c2ccccc21	3.98µM	?	0	0	0	0
Cc1nc2ccn(Cc3ccco3)c(=O)c2cc1C(=O)Nc1ccc(F)cc1	-	0	0	0	0	-
SMILES	NPSR antagonist	HEK293 tox	RXFP1 agonist	RXFP1 antag	PTHR1 ag	TSHR antagonist
Cc1nn(C(C)C(=O)NCc2ccc(OC(C)C)cc2)c(=O)c2c1sc1ccccc12 (stereo not drawn)	-	0	0	0	?	-
S=c1nc2ccccc2c2nc(-c3ccccc3)[nH]n12	0	0.891µM	0	0	0	0
COc1cccc(OC)c1C(=O)Nc1ccc2c(c1)N(S(=O)(=O)c1cccs1)CCC2	-	0	0	0	0	-112
Cn1cccc1/C=C1\Cc2ccccc2C1=O	0	0	0	0	0	0
O=C(O)C(=O)Nc1cccc(-c2nn[nH]n2)c1	-	-	-	0	-	-
OC1(c2cccc(C(F)(F)F)c2)CCN(c2ncnc3c2[nH]c2ccc(F)cc23)CC1	13µM	?	0	-89	0	-
Cc1ccc(CNC(=O)C(C)n2nc(C)c3sc4ccccc4c3c2=O)cc1 (stereo not drawn)	-	0	32µM	0	45µM	-
COc1ccccc1N1CCN(CC(O)COc2cc(OC)c(OC)c(OC)c2)CC1 (stereo not drawn)	-	-	-	0	-	-
CCc1ccc(S(=O)(=O)/N=C2\C=CC(=O)c3ccccc32)cc1	0	-	0	-	-	0
O=C(CN1Cc2ccccc2C1=O)Nc1ccc2c(c1)OCCO2	-	0	0	0	0	0
COc1cc(C=C2CCC/C(=C\c3ccc(O)c(OC)c3)C2=O)ccc1O	-	-	-	-95	-	-
Cc1cccc(-c2nc(SCc3cc(=O)c4c(C)cc(C)cc4[nH]3)n[nH]2)c1	-	?	0	-70	0	-
Cc1ccc(CC#N)c(-c2c(CC#N)ccc(C)c2C)c1C	-	0	-	0	0	-
COC(=O)N1CCCc2cc(S(=O)(=O)NCc3ccccc3)ccc21	-	0	0	-	0	-
O=C(NCCCN1CCCC1)[C@H](CSCc1ccccc1)N1Cc2ccccc2C1=O	0	0	0	-60	0	0
O=C(Nc1ccc(C(F)(F)F)cc1)C1(c2ccccc2)CC1	0	0	0	-63.2	0	0
COc1ccc(C2CC(O)(c3ccccc3)Oc3cc(OC)c(OC)c(OC)c32)cc1 (stereo not drawn)	?	0	0	-	0	0
O=C(Nc1ccc(F)cc1)N1CCOCC1	0	0	0	0	0	0
O=c1cc(-c2c(F)c(F)c(F)c(F)c2F)oc2ccccc12	?	0	0	0	0	0
C[C@@H]1CN=C2N(CCNC(=O)CCC3CCCCC3)[C@H](Cc3ccc(O)cc3)CN21	0	0	0	-	0	0
CC(=O)Nc1cccc(-c2csc(Nc3ccc(C)cn3)n2)c1	0	0	0	-60	0	0
CCc1ccc(NC2=NCC(c3ccccc3)S2)cc1 (stereo not drawn)	0	?	0	-69	0	0
CN(C)c1ccc(C(CNC(=O)COc2ccc(Cl)cc2)N2CCCC2)cc1 (stereo not drawn)	-	0	0	-64	0	0
O=c1cc(-c2ccccc2)oc2cc(O)cc(O)c12	-	0	-	0	0	-
Cc1cccc(OCC(=O)Nc2cccc(C(=O)Nc3ccccc3C(=O)O)c2)c1	0	0	0	0	0	0
COc1ccc(-c2csc(NC(=O)C3CCN(c4ncnc5sc(C)c(C)c45)CC3)n2)cc1OC	-	?	0	0	0	-77
CCC(C)NCCCOc1ccc(Cl)cc1C(C)(C)C (stereo not drawn)	0	0	0	0	0	0

Compound activity (PubChem)
